PLK1 PBD inh: Plk1 polo box domain binding inhibitors, primary screen, biochemical, fluorescence polarization; Serine/threonine-protein kinase PLK1 (Homo sapiens), P53350; Plk1 PBD phosphopeptide binding; inhibition, %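 (tested at about 20 µM)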; 97,000 compounds, 0.13% hits; in the data active = inhibition above about 34%, passing the limit was not always enough
Target sequence (P53350 whole entry, looked up, the tested form may be a part): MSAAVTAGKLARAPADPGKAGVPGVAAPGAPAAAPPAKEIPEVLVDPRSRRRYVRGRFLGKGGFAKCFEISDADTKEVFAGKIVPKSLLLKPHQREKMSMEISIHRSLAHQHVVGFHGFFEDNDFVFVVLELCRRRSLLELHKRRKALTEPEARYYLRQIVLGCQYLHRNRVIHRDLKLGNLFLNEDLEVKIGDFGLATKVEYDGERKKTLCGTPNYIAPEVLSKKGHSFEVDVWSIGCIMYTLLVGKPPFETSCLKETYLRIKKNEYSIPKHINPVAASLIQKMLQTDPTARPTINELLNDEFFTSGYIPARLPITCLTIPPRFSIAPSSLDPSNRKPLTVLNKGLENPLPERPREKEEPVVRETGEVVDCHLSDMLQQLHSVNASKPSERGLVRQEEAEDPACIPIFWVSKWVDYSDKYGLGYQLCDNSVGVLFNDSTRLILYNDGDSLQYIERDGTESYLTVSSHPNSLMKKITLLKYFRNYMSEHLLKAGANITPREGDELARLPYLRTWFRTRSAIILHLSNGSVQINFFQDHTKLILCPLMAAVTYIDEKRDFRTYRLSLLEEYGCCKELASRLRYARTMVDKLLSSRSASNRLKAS
CYP2C19 act: human CYP2C19 activators, primary screen, biochemical, luminescence | Cytochrome P450 2C19 (Homo sapiens), P33261 | activation factor at 5 µM | AID 1025, 2008 | 96,000 tested, under 10 active | recombinant CYP2C19, luciferin-H EGE luminescence; stronger effect = higher value; 0 = fully inhibited enzyme, 1 = untreated enzyme;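 active = activation factor of at least 2 at 5 µM in the primary screen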
CYP2C19 inh: blockers of cytochrome P450 2C19 activity – biochemical, luminescence, ADME assay, primary screen; CYP2C19 Supersomes, luciferin-H EGE luminescence, 30 min; inhibition, % at 5 µM; 96,000 compounds, 21% hits;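 active = CYP2C19 inhibition above a set limit at 5 µM in the primary screen, cut at about 50% in these data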
CYP2C9 inh: blockers of cytochrome P450 2C9 activity – biochemical, luminescence, ADME assay, primary screen; CYP2C9 Supersomes, luciferin-H conversion; P11712; 96,000 compounds, 20% hits; inhibition, % at 5 µM;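 active = blocking of liver enzyme CYP2C9 beyond about 50% at 5 µM, limit read from the data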
PLK1 kinase inh: human PLK1 kinase inhibitors, primary screen, biochemical, TR-FRET; Serine/threonine-protein kinase PLK1 (Homo sapiens), P53350; inhibition, % at 10 µM; AID 619, 2007; 97,000 compounds, 0.53% hits; recombinant PLK1 kinase, TR-FRET peptide phosphorylation;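 active = inhibition of 50% or more in the single-concentration screen; inactive = inhibition below 50%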
CYP2C9 activ: human CYP2C9 activators, primary screen, biochemical, luminescence. recombinant CYP2C9, luciferin-H conversion; stronger effect = higher value; factor 1 = untreated enzyme, 0 = blocked. activation factor at 5 µM. 96,000 compounds, 1.4% hits. AID 1024, 2008. Cytochrome P450 2C9 (Homo sapiens), P11712;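 active = activation factor of 2 or more for CYP2C9 at a 5 µM dose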
Hits are given with their value. Most compounds without a hit are left out; they make up all but 28% or so of the library.

Results for COc1cc(S(=O)(=O)NC2CCCC2)ccc1Cl ?
PLK1 PBD inh: inactive; CYP2C19 act: inactive; CYP2C19 inh: 94; CYP2C9 inh: inactive; PLK1 kinase inh: inactive; CYP2C9 activ: 3

How did O=C(Nc1nnc(C23CC4CC(CC(C4)C2)C3)s1)c1ccco1 do in these assays?
PLK1 PBD inh: inactive; CYP2C19 act: inactive; CYP2C19 inh: inactive; CYP2C9 inh: inactive; PLK1 kinase inh: inactive; CYP2C9 activ: inactive

Results for CC(=O)OCc1nc2sc(C)c(C)c2c(=O)[nH]1 ?
PLK1 PBD inh: inactive; PLK1 kinase inh: inactive

What do the screens show for `COc1cc(OC)cc(C(=O)Nn2c(C)nc3ccccc3c2=O)c1`?
PLK1 PBD inh: inactive; CYP2C19 act: inactive; CYP2C19 inh: inactive; CYP2C9 inh: 53; PLK1 kinase inh: inactive; CYP2C9 activ: inactive

How did CCOc1ccccc1C1C(C#N)=C(N)Oc2cc(N)ccc21 (stereo not given) do in these assays?
PLK1 PBD inh: inactive; CYP2C19 act: inactive; CYP2C19 inh: 76; CYP2C9 inh: 70; PLK1 kinase inh: inactive; CYP2C9 activ: inactive

What do the screens show for `CCc1nc(SCc2cccnc2)c(C#N)cc1C`?
PLK1 PBD inh: inactive; CYP2C19 act: inactive; CYP2C19 inh: 57; CYP2C9 inh: inactive; PLK1 kinase inh: inactive; CYP2C9 activ: inactive

Results for CCN(CC)S(=O)(=O)c1cccc(-c2nnc(-c3ccc(C)cc3)o2)c1 ?
PLK1 PBD inh: inactive; CYP2C19 act: inactive; CYP2C19 inh: inactive; CYP2C9 inh: inactive; PLK1 kinase inh: inactive; CYP2C9 activ: inactive

Results for CC(C)N=C(NC#N)SCc1ccccc1F ?
PLK1 PBD inh: inactive; CYP2C19 act: inactive; CYP2C19 inh: 85; CYP2C9 inh: inactive; PLK1 kinase inh: inactive; CYP2C9 activ: inactive

Results for COc1ccccc1C1SCCN1S(C)(=O)=O (stereo not given) ?
PLK1 PBD inh: inactive; CYP2C19 act: inactive; CYP2C19 inh: 57.4; CYP2C9 inh: inactive; PLK1 kinase inh: inactive; CYP2C9 activ: inactive

What do the screens show for `NC(=O)NC(c1ccccc1)c1ccccc1`?
PLK1 PBD inh: inactive; CYP2C19 act: inactive; CYP2C19 inh: 80; CYP2C9 inh: inactive; PLK1 kinase inh: inactive; CYP2C9 activ: inactive

Results for CCCn1ncc(OC)c(Cl)c1=O ?
PLK1 PBD inh: inactive; CYP2C19 act: inactive; CYP2C19 inh: inactive; CYP2C9 inh: inactive; PLK1 kinase inh: inactive; CYP2C9 activ: inactive

Results for CCC(=C(c1ccc(OC)cc1)c1ccc(OC)cc1)c1cn(CC(O)CN2CCN(C)CC2)c2ccccc12 (stereo not given) ?
PLK1 PBD inh: inactive; CYP2C19 act: inactive; CYP2C19 inh: inactive; CYP2C9 inh: 70; PLK1 kinase inh: inactive; CYP2C9 activ: inactive

How did O=c1[nH]c(Cc2cccs2)nc2ccccc12 do in these assays?
PLK1 PBD inh: inactive; CYP2C19 act: inactive; CYP2C19 inh: inactive; CYP2C9 inh: inactive; PLK1 kinase inh: inactive; CYP2C9 activ: inactive

What do the screens show for `CC(=O)c1ccc2c(c1)Nc1ccccc1S2`?
CYP2C19 act: inactive; CYP2C19 inh: inactive; CYP2C9 inh: 57; CYP2C9 activ: inactive

How did Cc1ccc(C(=O)Nc2cccc(C(=O)O)c2)cc1S(=O)(=O)N1CCCCC1 do in these assays?
CYP2C19 act: inactive; CYP2C19 inh: inactive; CYP2C9 inh: 56.6; CYP2C9 activ: inactive

How did COc1ccc(C2c3c(oc4ccccc4c3=O)C(=O)N2Cc2ccncc2)cc1OC (stereo not given) do in these assays?
PLK1 PBD inh: inactive; PLK1 kinase inh: inactive

How did CCCn1nnnc1SCC(=O)c1ccc(NC(C)=O)cc1 do in these assays?
PLK1 PBD inh: inactive; CYP2C19 act: inactive; CYP2C19 inh: inactive; CYP2C9 inh: inactive; PLK1 kinase inh: inactive; CYP2C9 activ: inactive

Results for CC1(C)CC(=O)C(C(=O)/C=C/NCCc2ccccc2)C(=O)C1 ?
PLK1 PBD inh: inactive; CYP2C19 act: inactive; CYP2C19 inh: inactive; CYP2C9 inh: 74; PLK1 kinase inh: inactive; CYP2C9 activ: inactive

Results for Cc1nn(-c2nc3ccccc3s2)c(N)c1-c1ccccc1 ?
PLK1 PBD inh: inactive; CYP2C19 act: inactive; CYP2C19 inh: inactive; CYP2C9 inh: inactive; PLK1 kinase inh: inactive; CYP2C9 activ: inactive

Results for COc1ccc(-n2c(C)cc(C(=O)Cn3c(NCCO)nc4ccccc43)c2C)cc1 ?
PLK1 PBD inh: inactive; CYP2C19 act: inactive; CYP2C19 inh: 65; CYP2C9 inh: 63; PLK1 kinase inh: inactive; CYP2C9 activ: inactive

What do the screens show for `Cc1cccn2cc(-c3ccccc3)nc12`?
PLK1 PBD inh: inactive; CYP2C19 act: inactive; CYP2C19 inh: inactive; CYP2C9 inh: inactive; PLK1 kinase inh: inactive; CYP2C9 activ: inactive

Results for COCCn1c(SCC(=O)N2CCCc3ccccc32)nc2ccccc2c1=O ?
PLK1 PBD inh: inactive; CYP2C19 act: inactive; CYP2C19 inh: 96.4; CYP2C9 inh: 96.4; PLK1 kinase inh: inactive; CYP2C9 activ: inactive

Results for COc1ccccc1NS(=O)(=O)c1ccc2oc(SC3CCOC3=O)nc2c1 (stereo not given) ?
PLK1 PBD inh: inactive; CYP2C19 act: inactive; CYP2C19 inh: 53; CYP2C9 inh: inactive; PLK1 kinase inh: inactive; CYP2C9 activ: inactive

What do the screens show for `CCOc1ccc2nnc(-c3ccc(Br)cc3)n2n1`?
PLK1 PBD inh: inactive; PLK1 kinase inh: inactive

How did O=C(NCc1cccnc1)c1ccccc1Br do in these assays?
PLK1 PBD inh: inactive; CYP2C19 act: inactive; CYP2C19 inh: inactive; CYP2C9 inh: inactive; PLK1 kinase inh: inactive; CYP2C9 activ: inactive

Results for CCn1c(SCC(=O)c2ccc(OC)cc2)nnc1C(C)NC(=O)c1ccc(OC)cc1 (stereo not given) ?
PLK1 PBD inh: inactive; CYP2C19 act: inactive; CYP2C19 inh: inactive; CYP2C9 inh: inactive; PLK1 kinase inh: inactive; CYP2C9 activ: inactive

Results for Cc1occc1-c1nnc(SCC(=O)Nc2ccccc2)n1CCc1ccccc1 ?
PLK1 PBD inh: inactive; CYP2C19 act: inactive; CYP2C19 inh: 92.0; CYP2C9 inh: 84.7; PLK1 kinase inh: inactive; CYP2C9 activ: inactive

How did COc1ccc(-c2ccc(SCC(=O)NCc3ccco3)nn2)cc1 do in these assays?
PLK1 PBD inh: inactive; CYP2C19 act: inactive; CYP2C19 inh: inactive; CYP2C9 inh: inactive; PLK1 kinase inh: inactive; CYP2C9 activ: inactive

Results for CC(C(=O)Nc1ccccc1)c1ccc(-c2ccccc2)c(F)c1 (stereo not given) ?
PLK1 PBD inh: inactive; CYP2C19 act: inactive; CYP2C19 inh: inactive; CYP2C9 inh: inactive; PLK1 kinase inh: inactive; CYP2C9 activ: inactive

What do the screens show for `Cc1ccc(CN2CCN(c3ncccn3)CC2)o1`?
PLK1 PBD inh: inactive; CYP2C19 act: inactive; CYP2C19 inh: 68.1; CYP2C9 inh: inactive; PLK1 kinase inh: inactive; CYP2C9 activ: inactive
